Experimental data: PubChem BioAssay (NCI)
Compounds without any hit were thinned out: in the full panel of roughly 79,000, 15% have a hit. Rule as the data show it: active = growth inhibition above about 70%; inactive = the rest.

Tests used:
[1] = NCI Yeast Anticancer Drug Screen. Data for the rad50 strain (AID 155);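 also: 0% = growth of vehicle-only cultures of the same strain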; settings: S. cerevisiae rad50 strain growth inhibition; at 50.0 µM; hits give high values
Procedure, shortened: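 Compounds were tested on a yeast strain with an engineered DNA damage repair alteration; the reported value is growth inhibition normalised to vehicle treatment.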

[2] = NCI Yeast Anticancer Drug Screen. Data for the mec2-1 strain (AID 157); settings: S. cerevisiae mec2-1 strain, at 50.0 µM, hits give high values
Procedure, shortened: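 Strain: mec2-1 (DNA repair/cell cycle alteration). Compound exposure, then growth measured; inhibition expressed relative to vehicle.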

[3] = NCI Yeast Anticancer Drug Screen. Data for the sgs1 mgt1 strain (AID 161);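 also: 0% = growth of cultures given vehicle only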; settings: S. cerevisiae sgs1 mgt1 strain, at 50.0 µM, hits give high values
Procedure, shortened: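 Mutant yeast exposed to compound; growth scored against vehicle-only wells.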

[4] = NCI Yeast Anticancer Drug Screen. Data for the cln2 rad14 strain (AID 165);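 also: 0% = growth equal to vehicle treated cultures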; settings: S. cerevisiae cln2 rad14 strain, at 50.0 µM, hits give high values
Procedure, shortened: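 Compounds are applied to the cln2 rad14 yeast strain, and growth is then compared with that of vehicle-treated cultures to give inhibition.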

[5] = NCI Yeast Anticancer Drug Screen. Data for the bub3 strain (AID 167); settings: S. cerevisiae bub3 mutant strain, at 50.0 µM, hits give high values
Procedure, shortened: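 Growth of a checkpoint-deficient yeast mutant is measured after compound exposure. Values represent inhibition relative to vehicle.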

[6] = NCI Yeast Anticancer Drug Screen. Data for the mlh1 rad18 strain (AID 175); settings: S. cerevisiae mlh1 rad18 strain growth inhibition; at 50.0 µM; hits give high values
Procedure, shortened: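 Read-out is yeast growth inhibition, calculated against vehicle-only controls. The compound was applied to a strain engineered with DNA damage repair alterations.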

Measured: growth inhibition

CC(=O)Nc1ncc(Br)s1
inactive: [1] 6.75% | [2] 6.05% | [3] -18.4% | [4] -13.8% | [5] -9.4% | [6] 5.3%

O=CNc1ncccn1
inactive: [1] -6.95% | [2] 1.3% | [3] 7.25% | [4] -2.05% | [5] -2.2% | [6] -7.75%

O=C(Nc1ccccc1)c1cc([N+](=O)[O-])cc([N+](=O)[O-])c1
inactive: [1] 9.25% | [2] 16.4% | [3] 15.3% | [4] -24.6% | [5] 9.55% | [6] 0.05%

COc1ccc(CCNC(=O)C(=O)c2c[nH]c3ccccc23)cc1OC
inactive: [1] 12.6% | [2] 18.8% | [3] 22.4% | [4] 14.3% | [5] 9.55% | [6] 25.2%

NC(=O)C1CCCNC1 (stereo unspecified)
inactive: [1] -6.6% | [2] -6.65% | [3] -10.4% | [4] -13.6% | [5] 15.6% | [6] 6.85%

Cc1ccc(O)c2occ(C)c12
inactive: [1] 17.7% | [2] 12.1% | [3] 10.5% | [4] 36.9% | [5] -2.8% | [6] 39.5%

O=C1c2ccccc2-c2ccc([N+](=O)[O-])cc21
inactive: [1] 35.6% | [2] 5.8% | [3] -0.3% | [4] 8.65% | [5] -1.3% | [6] -2.85%

O=C(O)c1ccccc1Nc1ccccc1[N+](=O)[O-]
inactive: [1] -4% | [2] 22.5% | [3] 17.2% | [4] 8.15% | [5] 27.1% | [6] 17.6%

CC(=O)Nc1ccc2ccccc2c1SC1CC(=O)N(c2ccccc2)C1=O (stereo unspecified)
inactive: [1] -24.1% | [2] -3% | [3] -26.2% | [4] -23.4% | [5] -15.8% | [6] -20.6%

COC1=C(C#N)C(c2ccccc2)CC(N)=N1 (stereo unspecified)
inactive: [1] 1.55% | [2] -11.1% | [3] -10.1% | [4] 2.1% | [5] -1% | [6] 20.4%

C=C(Br)c1ccc2c(c1)OCO2
inactive: [1] 30% | [2] 15.7% | [3] 20.9% | [4] 8% | [5] 4.05% | [6] -8.55%

CCOC(Nc1ccccc1[N+](=O)[O-])C(=O)c1ccccc1 (stereo unspecified)
inactive: [1] 21.4% | [2] 8.05% | [3] 1.35% | [4] 28.7% | [5] 24.4% | [6] 12.7%

Fc1ccc(Nc2cc(F)cc(F)c2)cc1
inactive: [1] 22.7% | [2] 8.45% | [3] 17.4% | [4] 3.2% | [5] 10.6% | [6] 11.1%

CC(=O)NNc1nc(C)c(C(=O)NNC(=O)C(=O)Nc2cccc(C(C)=O)c2)s1
inactive: [1] 7.3% | [2] 0.5% | [3] -23.1% | [4] 36.5% | [5] 0.85% | [6] -12.3%

CCOC(=O)C1CC(=O)NC(N)=N1 (stereo unspecified)
inactive: [1] -12.6% | [2] -29.4% | [3] -13.6% | [4] -7.95% | [5] -8.2% | [6] -14.2%

O=C(Cn1ccccc1=O)c1ccc(F)cc1
inactive: [1] 9.65% | [2] -0.15% | [3] 0% | [4] -18.6% | [5] 1.7% | [6] -8.25%

C/C(CC(=O)N1CCCCC1)=N\NC(N)=S
inactive: [1] -6.95% | [2] -9.45% | [3] -18.9% | [4] -10.5% | [5] 2.2% | [6] -18.2%

O=Cc1c[nH]c2ccccc2c1=O
inactive: [1] 17.1% | [2] 0.9% | [3] 1.05% | [4] 3.55% | [5] 30.4% | [6] 10.9%

COc1ccc(Cl)cc1NC(=O)Nc1ccc(SC)cc1
inactive: [1] 24.1% | [2] 50.6% | [3] 56.5% | [4] 20.8% | [5] 33% | [6] 35.5%

O=C1CCC(C(Sc2ccccc2)(Sc2ccccc2)Sc2ccccc2)C1 (stereo unspecified)
inactive: [1] -5.05% | [2] -21.7% | [3] -22% | [4] -7.2% | [5] -1.55% | [6] -41.4%

CC1=C/C(=N/NS(=O)(=O)c2ccc(C)cc2)CC(C)(C)C1
inactive: [1] 27.6% | [2] -3.25% | [3] 11.8% | [4] -22.3% | [5] 4.1% | [6] 13.2%

CC1(C)CCNc2ccccc2S1
inactive: [1] -0.55% | [2] 1.7% | [3] 2.05% | [4] -25.9% | [5] -11.1% | [6] -14.6%

Cn1c(=O)c2ccccc2c2cc([N+](=O)[O-])ccc21
inactive: [1] -11.8% | [2] -5.05% | [3] -18.5% | [4] 1.1% | [5] 12.7% | [6] -4.2%

COc1ccc(CCN=C(C)c2cc(Cl)cc(Cl)c2O)cc1OC
inactive: [1] 31.1% | [2] 16.2% | [3] 7% | [4] 19.3% | [5] -0.4% | [6] 13.9%

CSC(SC)=C(C(=O)c1ccc(Cl)cc1)n1c(=O)sc2cc(Br)ccc21
inactive: [1] -19% | [2] 2.45% | [3] 6.25% | [4] 0.25% | [5] 12.8% | [6] -20.4%

COc1ccc(C2C(C#N)=C(N)NC(=O)C2C(N)=O)cc1 (stereo unspecified)
inactive: [1] -12.6% | [2] -11.8% | [3] -16.8% | [4] -0.1% | [5] -4.05% | [6] -19.4%

O=C(O)/C=C/c1c2ccc(=O)c(O)c-2oc2c(O)c(O)ccc12
inactive: [1] 36.4% | [2] 24.4% | [3] 13.9% | [4] -23.9% | [5] 10.2% | [6] 44.8%

CCC(c1ccco1)C(C#N)C(=O)OC(C)(C)C (stereo unspecified)
inactive: [1] -11.8% | [2] -21.9% | [3] -1.05% | [4] -5.8% | [5] -16.3% | [6] -27.7%

Cc1ccccc1OCC(O)CO (stereo unspecified)
inactive: [1] 4.2% | [2] -5.9% | [3] -8.7% | [4] 22.2% | [5] -23.4% | [6] -13.6%

CN(C)c1ccc2c(c1)c1cc(N(C)C)ccc1n2Cc1ccccc1
inactive: [1] -2.05% | [2] -19.6% | [3] 12.2% | [4] -30.4% | [5] 1.95% | [6] -10.2%

CCN(CC)CC(O)c1ccc2ccccc2c1 (stereo unspecified)
inactive: [1] 47.6% | [2] 13.2% | [3] 25.8% | [4] -21.2% | [5] 22.4% | [6] 40.9%

O=C(/C=C/c1ccccc1)Nc1cc(Cl)ccc1Cl
inactive: [1] 4.75% | [2] 26.1% | [3] 22.6% | [4] -7.3% | [5] 31.8% | [6] 17.6%

O=C(CCCc1ccccc1)NO
inactive: [1] 14.7% | [2] 33.6% | [3] 17.5% | [4] 3.35% | [5] 10.8% | [6] 13.6%

CC(=O)NCCC(=O)NCCSC(C)=O
inactive: [1] -15% | [2] -12% | [3] 18.9% | [4] 6.15% | [5] -3.35% | [6] 9.25%

O=c1ccc(=O)n(-c2ccc(Cl)cc2)[nH]1
inactive: [1] -8.1% | [2] -21.8% | [3] -12.7% | [4] 23.4% | [5] -6% | [6] -9.9%

CC(c1ccccc1)C(C)(C)O (stereo unspecified)
inactive: [1] 10.2% | [2] -8.25% | [3] 27% | [4] 20.3% | [5] -14.5% | [6] -4.95%

CC12CCCCC1CC(=O)/C(=C\O)C2 (stereo unspecified)
inactive: [1] 12.7% | [2] 15.1% | [3] 17.9% | [4] -29.1% | [5] -11.3% | [6] 14%

CCCOC(=O)c1ccccc1C(=O)OC1CCCCC1
inactive: [1] 8% | [2] -2.05% | [3] 9.2% | [4] -18% | [5] -2.4% | [6] -8.65%

CC(=O)NC(Cc1ccc(OC(C)=O)c(OC(C)=O)c1)C(C)=O (stereo unspecified)
inactive: [1] -10.4% | [2] 9.7% | [3] -0.7% | [4] -8.3% | [5] -10.6% | [6] 6%

CCOC(=O)C(NC(=O)Cc1ccccc1)C(=O)O (stereo unspecified)
inactive: [1] -18.8% | [2] 15.5% | [3] -3.2% | [4] -6.4% | [5] -1.65% | [6] 3.35%

CCC(=O)N1CCN(C(=O)CC)c2ccccc21
inactive: [1] -3% | [2] -5.8% | [3] -0.25% | [4] -5.25% | [5] 0.75% | [6] 6.65%
